The list is not random: actives were taken first. Their share in the collection is about 19%.
DT40 TDP1 no CPT = qHTS for Inhibitors of human tyrosyl-DNA phosphodiesterase 1 (TDP1): qHTS in cells in absence of CPT | DT40 Tdp1-/- hTDP1 cells, no CPT, ATP luminescence, 48 h | Potency, µM (doses to about 46.2 µM), inactives show at the top dose activity change, negative = growth inhibition, actives largely listed as inhibitors | 15% of 420,000 active; note: nearly all actives have a fitted effect of over 55% in size
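Cells were dispensed at 400 per well, compounds added by pin tool, plates incubated ≥48 hr at 37 °C, then CellTiter-Glo added for 30 min at room temperature before luminescence reading. Line: DT40 Tdp1-/- complemented with hTDP1; camptothecin omitted.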
TDP1 cell CPT = growth inhibition of DT40 Tdp1-/-;hTDP1 cells with camptothecin (screen for TDP1 inhibitors). chicken DT40 Tdp1-/-;hTDP1 cells + 20 nM CPT, ATP luminescence, 48 h. Potency, µM (titrated, usually from 46.2 µM), for the others: at the highest dose activity change, negative = growth inhibition, most hits filed as inhibitors. 12% of 420,000 active. AID 686979; note: nearly all actives have a fitted effect of over 55% in size
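Chicken DT40 Tdp1-/- cells complemented with human TDP1, 400 cells/well, exposed to compounds plus 20 nM camptothecin for at least 48 h at 37 C; viability read as ATP content by CellTiter-Glo luminescence.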
HT1080-NT tox = kills 2HG-producing HT-1080-NT fibrosarcoma cells | HT-1080-NT fibrosarcoma viability, CellTiter-Glo ATP luminescence, 48 h | Potency, µM (top dose mostly 46.1 µM), for the others: at the top dose activity, negative = less viability, actives largely listed as cytotoxic | 1.6% of 360,000 active | AID 686970;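 note: NT is the 2HG producing partner of a matched IDH1 knockdown line; 0% = DMSO-treated cells and -100% = media-only wells without cells; nearly all actives have a fitted effect of over 55% in size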
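Read-out is CellTiter-Glo luminescence after 10 minutes at room temperature, following 48 hours' compound treatment of HT-1080-NT cells (750 cells/well, RPMI, 5% FBS, 37 degrees C).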
KB-3-1 cytotox = kills parental KB-3-1 adenocarcinoma cells. Potency, µM (series often up to 46.1 µM), hits mostly cytotoxic. 1.4% of 400,000 active. KB-3-1 viability, CellTiter-Glo ATP luminescence, 72 h; note: nearly all actives have a fitted effect of over 60% in size
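Luminescent ATP read-out (CellTiter-Glo) measures survival of drug-naive KB-3-1 cells after 72 h compound exposure at 37 °C. Titration series was screened from lowest to highest concentration, with DMSO vehicle plates as background controls.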
HT1080 IDH1KD tx = HT-1080 IDH1 knockdown cell toxicity (counter line); 2% of 360,000 active; AID 686971; HT-1080 IDH1 knockdown viability, ATP luminescence, 48 h; Potency, µM (titrated, usually from 46.1 µM), for the others: at the top dose activity, negative = toxicity, hits mostly cytotoxic;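 note: 0% = DMSO wells and -100% = cell-free medium wells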
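IDH1KD HT-1080 cells, 750/well, RPMI + 5% FBS; compound pinned after 2 h settling; 48 h, 37 °C; CellTiter-Glo luminescence; % activity normalised to DMSO and no-cell wells; curves fitted, classed by r2 and efficacy.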
KB-V1 MDR tox = KB-V1 MDR subline cytotoxicity | KB-V1 MDR cells viability, CellTiter-Glo, 72 h | Potency, µM (titrated, usually from 46.1 µM), most hits filed as cytotoxic | 3.4% of 400,000 active; note: nearly all actives have a fitted effect of over 60% in size
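Readout: CellTiter-Glo luminescence, 10 min after addition. Cells: KB-V1 MDR subline, 72 h at 37 degrees C with compound. Analysis: corrected, normalized data fitted to concentration-effect curves.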
* hit, by the source's call; i = inactive; ? = inconclusive; . = no result given; [ ] = dose if it differs, or a comment. Calls come from the whole dose curve; as a rule, active = well fitted curve in the direction sought with a large enough effect; inconclusive = small, poorly fitted or top-dose-only effect, or another doubt; inactive = no such curve, though single readings can be large; an effect the other way counts as inactive or inconclusive. Unless noted, % is set by controls: 0 for no effect and ±100 for the full control effect; potency is the fitted concentration of half-maximal effect.

SMILES | DT40 TDP1 no CPT | TDP1 cell CPT | HT1080-NT tox | KB-3-1 cytotox | HT1080 IDH1KD tx | KB-V1 MDR tox
O=C(NCC(=O)N(c1ccc2c(c1)OCO2)C(C(=O)NC1CCCC1)c1ccncc1)c1ccco1 (stereo unspecified) | 23.1µM* | 23.1µM* | 0.6% | ? | -5.8% | i
C#CCn1c(/C=C/c2ccc(Cl)cc2)nc2ccccc21 | ? | ? | . | i | . | i
CC(=O)Nc1ccc(S(=O)(=O)NC2(C(F)(F)F)C(=O)Nc3c2c(=O)[nH]c(=O)n3-c2ccc(C)cc2)cc1 (stereo unspecified) | 12.4% | -7.1% | . | ? | . | i
CCC(C)NS(=O)(=O)c1ccc(S(=O)(=O)N(CCc2ccc(OC)c(OC)c2)Cc2cccs2)cc1 (stereo unspecified) | 7.31µM* | 10.3µM* | -4.5% | ? | -12.6% | i
CN1C(=O)/C(=C2\SC(N)=NC2=O)c2ccccc21 | 25.9µM* | 18.4µM* | -1.1% | i | -1.3% | i
Cc1cc(OCCCn2ccnc2)cc(C)c1Cl | ? | -28.7% | -29.6% | i | ? | ?
Cc1ccc(-c2csc3ncnc(N4CCN(S(=O)(=O)c5cccs5)CC4)c23)cc1 | 20.6µM* | ? | -10.1% | ? | -0.6% | ?
COc1ccccc1CNC(=O)c1cc2cccc3c2n1CC(C)S3 (stereo unspecified) | 23.1µM* | 20.6µM* | . | ? | . | i
CCNC(=O)Cc1ccc(NS(=O)(=O)c2ccc(F)cc2)cc1 | 22.5% | -11.8% | -12.8% | i | 1.6% | i
COC(=O)c1ccccc1NC(=O)COC(=O)C1CCCCC1 | 0.1% | -15.3% | -0.1% | i | 0.1% | i
COc1ccc(OCCNc2cc(N3CCOCC3)ccc2[N+](=O)[O-])cc1 | ? | ? | ? | i | ? | ?
Cc1cccc(CNC(=O)C2CCC(=O)N(CC3CCCCC3)C2)c1 (stereo unspecified) | ? | ? | 7.4% | i | 7.0% | ?
Nc1c(C(=O)Nc2ccc3c(c2)OCCO3)nnn1CCc1ccccc1 | 3.26µM* | 4.61µM* | ? | 6.51µM* | ? | ?
CCc1ccc(/C=C/C(=O)c2ccc(N3CCOCC3)cc2)cc1 | ? | ? | -22.9% | ? | ? | i
Cc1ccc(C(=O)O/N=C/c2c(N3CCOCC3)n(C)c3ccccc23)cc1 | 4.11µM* | 3.26µM* | 3.98µM* | ? | 3.55µM* | ?
CCOc1ccc(OCc2cccc(C(=O)N3CCCCCC3)c2)cc1 | ? | ? | -15.9% | i | -0.6% | ?
C(=N\Nc1ccc2nncn2n1)/c1ccccn1 | 23.1µM* | 11.6µM* | ? | i | ? | ?
CC(=O)NC(C(=O)O)C(C)(C)SN=O (stereo unspecified) | -11.0% | 4.9% | . | . | . | .
Cc1ccc(NC(=O)COC(=O)c2ccc(S(=O)(=O)N3CCCC3)cc2)cc1 | 1.0% | 2.9% | 7.5% | i | -3.9% | i
CCOC(=O)[C@]12CCC=C1N(Cc1cccc3ccccc13)C(=O)[C@H](CC(=O)N1CCC(c3ccccc3)CC1)C2 | ? | ? | 3.1% | i | -0.4% | ?
CC1CCCCN1S(=O)(=O)c1ccc(C(=O)N(CCCN(C)C)c2nc3ccc(Br)cc3s2)cc1 (stereo unspecified) | ? | 20.6µM* | 18.4µM* | ? | ? | 23.1µM*
CC(C)c1ccc(C(=O)Nc2ccc(-c3nc4ccccc4s3)c(Cl)c2)cc1 | 7.31µM* | 6.51µM* | . | i | . | i
CCC(C)C1=CC(=Nc2c(C)n(C)n(-c3ccccc3)c2=O)C=C(C(C)CC)C1=O (stereo unspecified) | ? | ? | 9.4% | i | 4.3% | i
O=C(O)CCSCCC(=O)O | -9.2% | -2.3% | 18.3% | i | 20.4% | i
CCOc1ccc(C2C(=O)N(C3CCCCC3)CC(=O)N2Cc2ccc(F)cc2)cc1OC (stereo unspecified) | -22.8% | ? | . | . | . | .
COC(=O)c1cccc2c1-c1ccccc1/C2=N\NC(N)=O | 14.6µM* | ? | -2.6% | i | -11.1% | i

High-throughput results: PubChem BioAssay, National Center for Advancing Translational Sciences (NCATS)
